In PubChem BioAssay:
Activity calls are given as the source filed them.

Experiments:
Albumin (Bos taurus) = Albumin (Bos taurus) (UniProt P02769); assay: compounds binding labelled BSA control protein – biochemical, small-molecule microarray, Alexa647 label, 635/667 nm fluorescence, artefact control for SMM control protein annotation, profiling panel (AID 1118); conditions: BSA-A647 binding, fluorescence 635 nm, higher = more signal;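 note: score merges 667 nm emission intensity and signal-to-noise per printed compound spot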
[1] = probe aXIP binding to arrayed compounds – biochemical, NeuroSMM set, 635/667 nm fluorescence, primary screen (AID 1119); conditions: small-molecule microarray, higher = more signal, called active from +8 up or from −8 down;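 note: probe is the protein aXip251-270 applied at 1 µg/mL to compound-printed slides; binding of probe to printed compounds measured as 667 nm fluorescence plus signal to noise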
[2] = probe aNOTCH3 binding on compound microarray – biochemical, small-molecule microarray, 635/667 nm fluorescence, primary screen (AID 1120); conditions: higher = more signal;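 note: probe is a biotin-tagged antibody raised against NOTCH3 rather than NOTCH3 protein; score merges spot fluorescence near 667 nm with spot signal to noise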
[3] = probe aNOTCH2 binding on compound microarray – biochemical, small-molecule microarray, 635/667 nm fluorescence, primary screen (AID 1121); conditions: higher = more signal;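 note: score merges feature fluorescence read at 667 nm with its signal to noise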
[4] = target: Carbonic anhydrase 2 (Homo sapiens) (UniProt P00918); assay: compounds binding carbonic anhydrase 2 – biochemical, small-molecule microarray, Alexa647-labelled CAII, profiling panel (AID 1122); conditions: CAII-A647 binding fluorescence, higher = more signal
[5] = COS7 lysate on small-molecule microarray, probe aHis, 635 nm (AID 1123); conditions: COS7 cell lysate, fluorescence, higher = more signal;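 note: z-score combines 667nm fluorescence intensity with signal-to-noise per printed compound spot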
[6] = probe aLAP1 signal on lysate-treated microarray – cell lysate, small-molecule microarray, COS7 lysate, primary screen (AID 1124); conditions: probe aLAP1, fluorescence, higher = more signal;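 note: lysate comes from COS7 cells expressing LAP1 and is applied at 0.3 µg/mL; score merges spot fluorescence near 667 nm with signal-to-noise over triplicate slides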
Sam68 (KHDRBS1) = assay: compounds binding KHDRBS1 protein – biochemical, small-molecule microarray, 635 nm fluorescence, primary screen (AID 1125); conditions: higher = more signal;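 note: score merges 667 nm channel intensity with signal to noise over triplicate slides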
[7] = tested on: Chordin-like protein 2 (CHRDL2); assay: compounds binding chordin-like 2 – biochemical, small-molecule microarray, 635 nm fluorescence, primary screen (AID 1126); conditions: fluorescence 635 nm, higher = more signal;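 note: printed compound slides probed with Chrdl2 protein at 4 µg/mL for 1 h at 4 C; score merges 667 nm emission intensity with signal to noise over three replicate slides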
[8] = target: Concanavalin-A (Canavalia ensiformis) (UniProt P02866); assay: compounds binding concanavalin A lectin – biochemical, small-molecule microarray, Alexa647 label, 635 nm, artefact control for SMM control protein annotation, primary screen (AID 1127); conditions: ConA-A647 binding fluorescence, higher = more signal;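 note: z combines 667 nm emission intensity with signal-to-noise across three replicate slides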
Concanavalin-A (Canavalia ensiformis), sequence (P02866 whole entry, looked up): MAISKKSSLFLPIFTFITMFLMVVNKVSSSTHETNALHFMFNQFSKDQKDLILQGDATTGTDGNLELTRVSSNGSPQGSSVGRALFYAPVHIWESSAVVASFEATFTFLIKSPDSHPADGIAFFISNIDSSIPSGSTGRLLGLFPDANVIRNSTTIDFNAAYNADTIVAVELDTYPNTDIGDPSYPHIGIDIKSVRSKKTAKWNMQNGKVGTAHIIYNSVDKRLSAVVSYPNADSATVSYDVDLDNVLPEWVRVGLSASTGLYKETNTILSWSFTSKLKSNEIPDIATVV

Albumin (Bos taurus), sequence (P02769 whole entry, looked up): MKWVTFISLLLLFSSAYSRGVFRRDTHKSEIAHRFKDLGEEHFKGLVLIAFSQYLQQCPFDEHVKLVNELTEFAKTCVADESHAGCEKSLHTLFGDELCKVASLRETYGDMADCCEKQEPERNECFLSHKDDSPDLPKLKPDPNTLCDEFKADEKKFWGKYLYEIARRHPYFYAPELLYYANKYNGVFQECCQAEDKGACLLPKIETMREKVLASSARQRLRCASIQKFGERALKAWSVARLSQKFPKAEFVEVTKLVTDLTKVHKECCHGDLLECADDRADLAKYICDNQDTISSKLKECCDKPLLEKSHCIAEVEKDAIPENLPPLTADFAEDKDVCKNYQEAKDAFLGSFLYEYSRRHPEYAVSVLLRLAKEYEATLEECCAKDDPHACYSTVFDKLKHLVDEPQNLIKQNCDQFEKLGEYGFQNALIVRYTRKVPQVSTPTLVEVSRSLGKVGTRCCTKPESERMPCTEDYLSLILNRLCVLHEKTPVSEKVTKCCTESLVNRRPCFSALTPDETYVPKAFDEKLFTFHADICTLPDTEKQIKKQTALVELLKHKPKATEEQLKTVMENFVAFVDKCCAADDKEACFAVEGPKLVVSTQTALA

| Structure (SMILES) | composite z-score (Albumin (Bos taurus)) | composite Z-score [1] | composite z-score [2] | composite z-score [3] | composite z-score [4] | composite z-score [5] | composite z-score [6] | composite z-score (Sam68 (KHDRBS1)) | composite z-score [7] | composite z-score [8] |
| --- | --- | --- | --- | --- | --- | --- | --- | --- | --- | --- |
| Cc1ccc(C(C)CC(O)C2C=CC3C(=O)N(c4ccccc4)C(=O)C3N2Nc2ccc(C(C)C)cc2)o1 (stereo not given) | 0.935 | -0.263 (inactive) | 0.126 | 0.299 | 0.541 | 1.33 | 0.835 | 1.28 | -0.527 | 1.15 |
| CC(C)CN1C(=O)[C@@]2(Cc3ccccc31)c1ccccc1C(=O)N(Cc1ccccc1C(F)(F)F)[C@H]2c1ccc(CO)cc1 | -0.139 | 0.174 (inactive) | -0.172 | -0.157 | -0.381 | -0.562 | -0.438 | -2.12 | -0.846 | 0.027 |
| CN1C(=O)C2C=CC(C(O)C3CCCCC3)N(N3CCCCC3)C2C1=O (stereo not given) | 0.92 | 1.56 (inactive) | 0.196 | 0.0019 | 0.663 | 2.48 | 0.794 | 1.3 | 0.0449 | 0.927 |
| Cc1c(NC(=O)/C(C#N)=C/C=C/c2ccccc2[N+](=O)[O-])c(=O)n(-c2ccccc2)n1C | 0.974 | -0.148 (inactive) | -0.0903 | -0.0234 | 0.643 | 1.11 | 1.04 | 0.708 | 0.704 | 0.761 |
| COc1ccc(NN2C(C(O)c3ccccn3)C=CC3C(=O)N(C4CCCCC4)C(=O)C32)cc1 (stereo not given) | 0.907 | 0.0797 (inactive) | 0.263 | 0.0117 | 0.7 | 2.24 | 0.969 | 1.3 | -0.203 | 1.14 |
| COC(=O)C(CC#Cc1ccc2c(c1)[C@]1(C(=O)N2)[C@H](C(=O)O)[C@H]2C(=O)O[C@H](c3ccccc3)[C@H](c3ccccc3)N2[C@@H]1c1ccccc1OCCO)C(=O)OC | 0.788 | -0.051 (inactive) | 0.277 | 0.054 | 0.684 | 1.62 | 1.11 | 1.32 | 0.364 | 1.15 |
| CN(C)CCCCNC(=O)[C@H]1C[C@H]2C(=O)N3CCC[C@H]3C(=O)N2[C@H]1c1ccc(O)cc1 | -0.813 | 0.11 (inactive) | -0.738 | -0.5 | 0.666 | 1.44 | -0.642 | -1.11 | 0.0994 | -0.397 |
| COc1ccc(NC(=O)O[C@H]2[C@H](OC(=O)Nc3ccc4c(c3)OCO4)[C@@H](OC(=O)Nc3ccc4c(c3)OCO4)[C@@H](OC)O[C@@H]2CO)cc1 | 0.837 | 0.622 (inactive) | 0.121 | -0.0116 | 0.442 | 2.71 | 0.714 | 1.29 | 0.143 | 1.11 |
| O=C1OCC=C[C@H]2OC34C=CCN(c5ccc(Cl)cc5)C(=O)[C@H]3N(CCCCCO)C(=O)[C@@H]4[C@@H]12 (stereo not given in full) | 0.387 | 0.0583 (inactive) | -0.42 | -0.168 | 0.807 | -0.347 | 0.406 | -1.56 | -0.971 | -0.893 |
| COC(=O)[C@]1(CCS(=O)(=O)c2ccccc2)N=C(c2ccc(OCCCO)cc2)O[C@@H]1c1ccccc1CN=[N+]=[N-] | -0.453 | -0.139 (inactive) | 0.0357 | 0.062 | 0.416 | 1.95 | 0.472 | 1.29 | -0.0531 | 0.848 |
| NC(=O)N1C(=O)C2C(C1=O)C1C=C(CCCO)C2C(c2cccs2)N1Cc1cc2c(cc1Br)OCO2 (stereo not given) | 0.429 | -0.483 (inactive) | -0.0328 | -0.12 | 0.757 | 1.04 | -0.0752 | 0.234 | -0.663 | 0.827 |
| C[C@@H](OCc1ccccc1)C1NC(=O)[C@@]23C(=O)N[C@@H](Cc4ccccc4)C2[C@H](C)[C@@]2(C)O[C@H]2C3/C=C/C/C=C\CNC(=O)CNC1=O (stereo not given in full) | 0.651 | 0.536 (inactive) | -0.0647 | -0.133 | 0.721 | -0.282 | 0.234 | -1.28 | 0.0667 | -2.32 |
| COCCOC(=O)N1C(=O)[C@@]2(c3cc(C#Cc4ccc(OC)cc4)ccc31)[C@H](C(=O)N1CCN(c3ncccn3)CC1)[C@H]1C(=O)O[C@H](c3ccccc3)[C@H](c3ccccc3)N1[C@@H]2c1ccccc1OCCO | -0.108 | 0.131 (inactive) | -0.122 | -0.114 | 0.331 | 1.3 | 0.107 | 0.717 | -0.0849 | 0.819 |
| C[C@]1(C(=O)NCCN2CCOCC2)c2ccccc2C(=O)N(Cc2ccc(OC(F)(F)F)cc2)[C@H]1c1ccc(CO)cc1 | 0.723 | 0.456 (inactive) | -0.154 | -0.0966 | 0.627 | 2.43 | 0.345 | 0.217 | -1.15 | 0.392 |
